Bioassay records deposited in PubChem by National Center for Advancing Translational Sciences (NCATS).
Only some compounds are listed: those with a hit (about 2.8% of all), similar ones and a draw of the others.
IP6K1 inh: Primary qHTS assay for small molecule inhibitors of Inositol hexaphosphate kinase 1 (IP6K1) | activity change, % (series mostly up to about 58 µM) | IP6K1 kinase, ADP-Glo luminescence, 2 h; stronger effect = lower value | 140,000 compounds, 0.81% hits | Inositol hexakisphosphate kinase 1 (Homo sapiens), Q92551; in the data active = activity change below about -25%; note: % is set by controls: 0 for no effect and ±100 for the full control effect
Target sequence (Q92551 whole entry, looked up): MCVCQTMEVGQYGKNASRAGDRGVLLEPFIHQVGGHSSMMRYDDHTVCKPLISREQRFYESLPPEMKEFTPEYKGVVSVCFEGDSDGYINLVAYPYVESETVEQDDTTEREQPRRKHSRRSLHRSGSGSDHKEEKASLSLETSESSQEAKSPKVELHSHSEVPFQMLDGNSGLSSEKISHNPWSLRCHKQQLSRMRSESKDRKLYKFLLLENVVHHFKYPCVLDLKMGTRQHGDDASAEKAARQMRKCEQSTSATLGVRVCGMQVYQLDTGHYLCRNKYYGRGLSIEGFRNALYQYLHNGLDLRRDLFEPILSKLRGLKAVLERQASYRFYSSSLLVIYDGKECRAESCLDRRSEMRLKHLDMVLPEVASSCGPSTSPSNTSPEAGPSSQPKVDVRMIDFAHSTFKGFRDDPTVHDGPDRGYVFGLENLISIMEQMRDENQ
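ADP-Glo luminescence measures ADP made by human IP6K1 during a 2 h RT reaction with ATP/IP6 (mix at 1.3 mM/130 uM); top library doses 57.5 and 19.1 uM final.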
KDM5B inh: Primary screen for KDM5B Histone Demethylases FDH-coupled qHTS | AID 1347165, 2019 | Potency, µM (series often up to 57.7 µM), most hits filed as inhibitors | KDM5B demethylase, FDH-coupled NADH fluorescence (FDH is formaldehyde dehydrogenase) | Lysine-specific demethylase 5B (Homo sapiens), Q9UGL1 | 220,000 compounds, 2.6% hits; active = well fitted inhibition curve with a large enough effect; inconclusive = small, poorly fitted or top-dose-only effect; inactive = no such curve, though single readings can be large or run the other way; note: potency is the fitted concentration of half-maximal effect; 0% is about no effect; nearly all actives have a fitted effect of over 70% in size
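Measured: NADH fluorescence change, 30 min, RT. System: KDM5BΔAP 200 nM final, H3K4me3 peptide, α-KG, Fe(II), ascorbate, NAD⁺ plus FDH, pH 7.5 HEPES. Compounds: titrated, 10 min pre-incubation with enzyme.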
The depositor's hits bear a star; i = inactive; ? = inconclusive; / = not tested or not shown.

SMILES | IP6K1 inh | KDM5B inh
Cn1cc(CC(=O)N2CCCc3ncc(C(=O)NCc4ccccc4)cc32)c2ccccc21 | 12.1 | i
O=C(O)c1nnn(-c2ccc(F)cc2)c1C(F)(F)F | / | i
CN(C)C(=O)N1CCN(Cc2ccccc2-c2ccccc2F)CC1 | 0.6 | /
CC[C@@H]1[C@@H](NC(=O)c2ccc(N3CCN(C)CC3)cc2)[C@@H]2CCO[C@H]12 | 13.4 | i
c1cc(-c2cc3c(ccn3Cc3ccncc3)c(N3CCOCC3)n2)c2[nH]ncc2c1 | 828.1 | 25.1µM*
COc1cccc(-c2cccc(C(=O)N3CCCC3C(=O)NC3CCCC3)c2)c1 (centres undefined) | 12.7 | /
CC(=O)N1CCCN(c2ccc(-c3nc(-c4ccccc4F)no3)cn2)CC1 | 0.0 | ?
c1ccc(-c2nnc3ccc(-c4ccoc4)nn23)nc1 | -16.9 | 31.6µM*
O=C(NC1CC1)c1cc(Br)cn2ccnc12 | -2.1 | 39.8µM*
Cc1ccc(C#N)c(N2CCC(c3nnc(Cn4cncn4)n3C)CC2)n1 | -4.9 | 28.2µM*
Oc1ccccc1N1CCN(c2nc(-c3cccnc3)nc3ccccc23)CC1 | / | i
CC(=O)N1C[C@@H]2CCCN3CCC[C@@H]([C@H]23)[C@H]1CCCC(=O)NCCN(C)C | 4.2 | 28.2µM*
CC1(COCC2CC2)COc2ccc(C(=O)Nc3cccc([S+](C)(=O)[O-])c3)cc2N1 (centres undefined) | -8.9 | ?
CCOC(=O)C1CCCN(C(=O)c2ccc3oc(-c4ccncc4)nc3c2)C1 (centres undefined) | 14.0 | /
CN(c1ccccc1)c1cc(=O)c2ccnc(NCC3CCOCC3)c2o1 | -22.0 | i
O=C(Nc1ccc(-c2nnc3n2CCCC3)cc1)C1CCCC1 | 11.0 | i
COc1ccc(-c2cc3c(=O)n(CCNC(=O)c4ccc(C#N)cc4)ccn3n2)cc1 | -10.7 | ?
COc1ccc(-c2ccc3nnc(CNC(=O)c4ccc(OC)nc4OC)n3n2)cc1 | 18.5 | 31.6µM*
CSc1ccccc1C(=O)NCc1coc(-c2cccs2)n1 | / | i
COCCNc1ccc(-c2noc([C@@H]3CCCN3C3CCC3)n2)cn1 | -3.3 | i
Cc1cc(Cl)ccc1S(=O)(=O)N(Cc1cccnc1)C1CC1 | / | i
N#Cc1cccnc1N1CC[C@@H](N2CCC(O)CC2)[C@H](O)C1 | -2.4 | 25.1µM*
Cc1ccc(-c2nc(-c3nnn4c3COC(c3ccccc3Cl)C4)no2)cc1 (centres undefined) | 15.4 | ?
C=CCNC(=O)c1ccnc2[nH]ccc12 | 28.7 | 126µM*
Cc1cccc(-c2nc3ccc(C(=O)N4CCOCC4)cc3o2)n1 | -3.0 | /
SMILES | IP6K1 inh | KDM5B inh
COc1ccc(-c2ccc3nnc(CNC(=O)c4ccoc4)n3n2)cc1 | -7.5 | 31.6µM*
c1ccc(Nc2nc(NC3CCCC3)nc3c2cnn3-c2ccccc2)cc1 | / | i
CC(C)n1nc(OC(C)(C)C(=O)NCc2ccncc2)c2cc(CN3CCOCC3)ccc21 | 0.1 | ?
O=C(CCCc1ccccc1)N1CCC2(CC1)CC(Cc1nc(C3CC3)no1)CCO2 (centres undefined) | 20.6 | /
O=C(Nc1ccccc1)N1CCN(C(=O)c2nc3cccnc3n(CCc3ccccc3)c2=O)CC1 | 8.5 | /
CCn1cc(CN2CCC3(CC2)CN(C)CC3COC)cn1 (centres undefined) | 17.3 | 25.1µM*
Cc1nn2c(c1-c1ccccc1[S+](C)(=O)[O-])N(Cc1ccc(C(=O)O)s1)CCC2 | 27.6 | ?
c1cc(CN2CCC(Oc3nccnc3N3CCOCC3)C2)ccn1 (centres undefined) | 15.5 | ?
O=C(NCc1ccccc1F)c1ccc2nc(-c3cccnc3Cl)oc2c1 | -1.5 | /
O=c1cc(-c2cccnc2)oc2c(-c3ccccc3F)nccc12 | -11.0 | 35.5µM*
CC(C)C(=O)N(Cc1ccc(-c2cccc(Cl)c2)o1)C1CCS(=O)(=O)C1 (centres undefined) | / | i
O=C(NC1CC1)c1nc2cccnc2n(Cc2ccccc2)c1=O | 18.0 | /
Cc1cc(C)c(/C=C/C(=O)c2cccnc2)cc1C | / | i
Cc1ccc2oc(C(=O)NC3CC(=O)N(C(C)C)C3)c(C)c2c1 (centres undefined) | 10.7 | 25.1µM*
Cc1ccc(/C=N/NC(=O)c2cccs2)cc1 | / | i
COc1ccccc1CN1CCCn2nc(C)c(-c3cnccc3C)c21 | 22.6 | ?
